Compound activity deposited in PubChem BioAssay by National Center for Advancing Translational Sciences (NCATS).
HT1080 IDH1KD tx: qHTS for induction of synthetic lethality in tumor cells producing 2HG: qHTS for the HT-1080-IDH1KD cell line; HT-1080 IDH1 knockdown viability, ATP luminescence, 48 h; Potency, µM (top dose mostly 46.1 µM), for the others: top-dose activity, negative = toxicity, hits mostly cytotoxic; 2% of 360,000 active; AID 686971, 2013;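 further: potency means the concentration at half of the fitted maximal effect; 0% = DMSO wells and -100% = cell-free medium wells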
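Using the IDH1-knockdown HT-1080 line run in the same batch and compound series as the NT line, viability after 48 h at 37 °C was determined by CellTiter-Glo luminescence and expressed as % activity.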
DT40 TDP1 CPT: qHTS for Inhibitors of human tyrosyl-DNA phosphodiesterase 1 (TDP1): qHTS in cells in presence of CPT; chicken DT40 Tdp1-/-;hTDP1 cells + 20 nM CPT, ATP luminescence, 48 h; Potency, µM (highest dose often 46.2 µM), for the others: at the top dose activity change, negative = growth inhibition, usual class: inhibitors; 12% of 420,000 active; further: potency means the concentration at half of the fitted maximal effect; nearly all actives have a fitted effect of over 55% in size
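Cell growth measured by CellTiter-Glo luminescence after a minimum 48 h, 37 C compound exposure with 20 nM CPT in Tdp1-knockout DT40 cells stably expressing hTDP1, seeded 400/well; qHTS titration format.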
IL1B secr inh: qHTS for Inhibitors of Inflammasome Signaling: IL-1-beta AlphaLISA Primary Screen | THP-1 LPS/ATP IL-1B secretion, AlphaLISA, 16 h; active compounds read low | activity change, % at 57.5 µM | 4.7% of 360,000 active | AID 743279, 2014; in the data active means activity change below about -50%; inconclusive means mostly about -30% to -49%
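Secreted IL-1B measured by AlphaLISA bead assay after 16 h compound exposure of THP-1 cells; compounds (final up to 57.5 uM) added 1 h before LPS (250 ng/mL) and ATP (1.25 mM) stimulation; lower signal means less secretion.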
TDP1 cell noCPT: qHTS for Inhibitors of human tyrosyl-DNA phosphodiesterase 1 (TDP1): qHTS in cells in absence of CPT. DT40 Tdp1-/- hTDP1 cells, no CPT, ATP luminescence, 48 h. Potency, µM (top dose mostly 46.2 µM), for the others: top-dose activity change, negative = growth inhibition, most hits filed as inhibitors. 15% of 420,000 active. AID 686978, 2013; further: potency means the concentration at half of the fitted maximal effect; nearly all actives have a fitted effect of over 55% in size
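Readout: luminescence from CellTiter-Glo after 30 min in the dark at RT. Cells: DT40 Tdp1-/- with stable hTDP1, 400/well. Exposure: compounds alone, ≥48 hr, 37 °C.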
HT1080NT lethal: qHTS for induction of synthetic lethality in tumor cells producing 2HG: qHTS for the HT-1080-NT fibrosarcoma cell line; 1.6% of 360,000 active; Potency, µM (series often up to 46.1 µM), for the others: top-dose activity, negative = less viability, actives largely listed as cytotoxic; HT-1080-NT fibrosarcoma viability, CellTiter-Glo ATP luminescence, 48 h;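 further: NT is the 2HG producing partner of a matched IDH1 knockdown line; potency means the concentration at half of the fitted maximal effect; 0% = DMSO-treated cells and -100% = media-only wells without cells; nearly all actives have a fitted effect of over 55% in size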
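Viability of the 2HG-overproducing fibrosarcoma line after 48 hours of compound exposure at 37 degrees C was determined by luminescence with CellTiter-Glo, and concentration-effect curves were then fitted and categorized.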
Numbers without * were called inactive; i = inactive; ? = inconclusive; . = no result given; [ ] = dose if it differs, or a comment. In the library only some 19% were active in any assay of this set; here they are far more common. Unless noted, the call rests on the fitted dose curve; in most records, active means well fitted curve in the direction sought with a large enough effect; inconclusive means small, poorly fitted or top-dose-only effect, or another doubt; inactive means no such curve, though single readings can be large; an effect the other way counts as inactive or inconclusive. Unless noted, on the % scale 0 is the no-effect control and ±100 the full control effect.

SMILES	HT1080 IDH1KD tx	DT40 TDP1 CPT	IL1B secr inh	TDP1 cell noCPT	HT1080NT lethal
CC(=O)c1cccc(NC(=O)C(C)N2CCc3ccccc3C2)c1 (stereo not given)	-7%	4%	34	-20%	16%
Cc1ccc(C(=O)Nc2ccc(N3CCN(C(=O)c4ccco4)CC3)cc2)c(Cl)c1	-25%	?	?	13µM*	-18%
C=CC(COCc1ccccc1)N([C@@H](Cc1ccccc1)C(=O)OC)S(=O)(=O)c1ccccc1Br (stereo not given in full)	-9%	?	12	23µM*	-5%
CCc1nc2ccccc2c(C(=O)OCC(=O)Nc2ccc(NC(C)=O)cc2)c1C	-17%	13µM*	-8	21µM*	0%
Cc1cc(C)c(NS(=O)(=O)c2cc(-c3cnc(C4CC4)o3)ccc2C)c(C)c1	.	-21%	.	?	.
CCN1CCN(c2ccc(S(=O)(=O)N3CCOCC3)cc2N)CC1	-3%	17%	-4	0%	0%
Cc1c(-c2nnc(SCC(=O)Nc3ccc(Cl)cc3)o2)nnn1-c1ccc(F)cc1	.	?	.	-30%	.
Cc1ccc(Cn2c(C3CCCN3c3nc(-c4ccc(F)cc4)cs3)nc3cc(C(F)(F)F)ccc32)cc1 (stereo not given)	-6%	18µM*	24	21µM*	0%
Cc1c(Cl)cccc1NC(=O)Cn1nc(C(F)(F)F)c2c1CCC2	.	-25%	.	-4%	.
CCn1c(CN2CCCCC2)nc2cc(NC(=O)COc3ccccc3C(C)(C)C)ccc21	.	-14%	.	-19%	.
COc1ccc(-c2cc(=O)oc3cc(OC(C)C(=O)NC4CC4)ccc23)cc1 (stereo not given)	6%	8%	-2	?	2%
CCCCc1cc(=O)oc2c(C)c(OCC(=O)N3CCCC3)ccc12	-1%	?	?	?	0%
CCOc1ccc(C(=O)c2ccc(OC)c(O)c2O)cc1	.	21µM*	.	?	.
O=C(Cc1cscn1)N1CCOc2ccc(CN3CCN(c4ccccn4)CC3)cc2C1	.	-1%[9.04 µM]	.	-14%	.
COc1ccc(COc2cc(-c3cccc(OC)c3)nc3ccc(NC(=O)c4ccc(N(C)C)cc4)cc23)cc1	6.5µM*	3.7µM*	66	3.7µM*	?
CN1CCC(N(C)C(=O)/C=C/c2cn(-c3ccccc3)nc2-c2cccs2)CC1	18µM*	?	-91*	23µM*	26µM*
CCOC(=O)c1c(-c2ccc(OC)cc2)csc1/N=C/N(C)C	-1%	-18%	i	26µM*	-1%
COc1cccc(OCCNC(=O)c2ccccc2Sc2ccccc2C#N)c1	4%	?	0	16µM*	6%
Cc1ccc(NC(=O)c2cnn3c2NC(=C2CC2)C=C3C(F)F)cc1	.	-13%	.	-24%	.
CN(C)S(=O)(=O)c1ccc(C(=O)Nc2nc3ccccc3[nH]2)cc1	15%	14%	-3	-7%	21%
CCCCCC(=O)Nc1nc(C)c(-c2csc(Nc3ccccc3OC)n2)s1	-11%	23µM*	-8	18µM*	-7%
CC(C)C(C(=O)NCC1CCCO1)N(Cc1ccccc1)C(=O)CNS(=O)(=O)c1ccccc1 (stereo not given)	15%	6%	-15	1%	13%
COC(=O)c1ccc2[nH]c3cccc(/C(=C/c4ccccc4)c4ccccc4)c3c2c1	?	?	-58*	?	?
CCS(=O)(=O)N1CC(=O)N(c2cccc(Cl)c2C)C(C)(C(=O)NC2CCCCC2)C1 (stereo not given)	.	-25%	.	-6%	.
CCc1ccccc1N1CCN(S(=O)(=O)c2ccc(F)c(C)c2)CC1	10%	?	-10	21µM*	7%
O=C(Nc1ccc(Cl)cc1)N1CCN(c2ccc3nnc(-c4ccc(F)cc4)n3n2)CC1	?	?	0	21µM*	-23%
COc1ccccc1CNC(=O)c1ccc(-c2nc(CS(=O)(=O)c3ccc(C)cc3)c(C)o2)cc1	.	?	.	23µM*	.
